Source: PubChem BioAssay (National Center for Advancing Translational Sciences (NCATS))
The list is not random: actives were taken first. Their share in the collection is about 5.3%.
Coupling enz = qHTS Assay for Inhibitors of Fructose-1,6-bisphosphate Aldolase from Giardia Lamblia: Coupling assay counterscreen; coupling enzyme system counterscreen, AmpLite Red fluorescence; activity change, negative = inhibition, % at 58.2 µM, hits read low; 0.67% of 290,000 active; AID 2472, 2010; in the data active = activity change below about -30%
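Coupling enzymes only (glyceraldehyde-3-phosphate) + compound, at 57.5 uM final, 10 min RT; add substrate/coupling/AmpLite Red mix, 20 min RT; fluorescence ex 525/em 598 nm. Actives flag coupling-system interference.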
Tau fibril ThT = qHTS for Inhibitors of Tau Fibril Formation, Thioflavin T Binding; Microtubule-associated protein tau (Homo sapiens), P10636; recombinant tau K18 P301L, heparin-induced fibrillization, ThT fluorescence; Potency, µM (highest dose often 57.4 µM), inactives show at the highest dose activity, negative = inhibition, hits mostly inhibitors; 2.1% of 270,000 active; note: potency is the fitted concentration of half-maximal effect; nearly all actives have a fitted effect of over 55% in size
Target sequence (P10636 561-689 P618L limits assumed): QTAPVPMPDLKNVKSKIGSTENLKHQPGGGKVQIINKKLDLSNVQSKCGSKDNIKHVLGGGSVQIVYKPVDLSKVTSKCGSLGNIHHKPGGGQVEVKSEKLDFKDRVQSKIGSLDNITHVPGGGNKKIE
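Heparin-induced (20 uM) aggregation of recombinant human K18 P301L tau, 15 uM unlabeled with 0.24 uM labeled, pH 7 acetate buffer, 6 hr at 37 C with compound. Fibrils quantified by 30 uM ThT fluorescence after 1 hr ambient incubation.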
Tau fluor counter = Counterscreen qHTS for Inhibitors of Tau Fibril Formation, Fluorescence Polarization; AID 1463, 2008; tau K18 P301L Alexa594 fluorescence, heparin fibrillization; 0.93% of 280,000 active; Potency, µM (highest dose often 57.7 µM), inactives show top-dose activity change, negative = decrease; note: potency is the fitted concentration of half-maximal effect; nearly all actives have a fitted effect of over 55% in size
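Human tau K18 P301L (15 uM unlabeled, 0.24 uM Alexa 594-labeled) in 100 mM sodium acetate pH 7 with 20 uM heparin, 6 hr at 37 C. ThT 30 uM added, 1 hr ambient; Alexa 594 FP and total fluorescence read at 555/632 nm.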
Sfp inh = qHTS Assay for Inhibitors of Bacillus subtilis Sfp phosphopantetheinyl transferase (PPTase) | Potency, µM, inactives show largest response in the series, negative = inhibition, actives largely listed as inhibitors | Biochemical Sfp PPTase activity, qHTS | 3.5% of 310,000 active | AID 1490, 2009;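 note: the enzyme is Sfp with the accession as filed and its product quenches rhodamine fluorescence; potency is the fitted concentration of half-maximal effect; 0% = enzyme reaction without inhibitor and -100% = no enzyme wells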
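Compounds were incubated with enzyme (final 15 nM) for 15 min at room temperature before substrate addition started the reaction. Fluorescence at 525 nm excitation, 598 nm emission was recorded immediately and after 30 minutes.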
JMJD2E inh = qHTS Assay for Inhibitors of Human Jumonji Domain Containing 2E (JMJD2E). Lysine-specific demethylase 4E (Homo sapiens), B2RXH2. JMJD2E catalytic domain, FDH-coupled NADH fluorescence (FDH is formaldehyde dehydrogenase). Potency, µM (top dose mostly 57.1 µM), inactives show at the top dose activity change, negative = inhibition, actives largely listed as inhibitors. 1.6% of 230,000 active; active = well fitted inhibition curve with a large enough effect, not every such curve was filed as active; inconclusive = small, poorly fitted or top-dose-only effect, or another doubt; inactive = no such curve, though single readings can be large or run the other way;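 note: potency is the fitted concentration of half-maximal effect; 0% = wells with enzyme and -100% = buffer wells without enzyme; nearly all actives have a fitted effect of over 50% in size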
Target sequence (B2RXH2 1-337 limits assumed): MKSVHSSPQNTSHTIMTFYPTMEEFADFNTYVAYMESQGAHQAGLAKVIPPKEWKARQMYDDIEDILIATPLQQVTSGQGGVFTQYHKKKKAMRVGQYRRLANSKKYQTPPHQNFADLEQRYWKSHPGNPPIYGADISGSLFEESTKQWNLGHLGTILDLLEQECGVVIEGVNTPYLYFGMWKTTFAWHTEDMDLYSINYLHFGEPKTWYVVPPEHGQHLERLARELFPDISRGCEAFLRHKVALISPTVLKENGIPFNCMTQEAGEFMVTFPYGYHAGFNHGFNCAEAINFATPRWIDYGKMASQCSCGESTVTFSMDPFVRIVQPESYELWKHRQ
Tau FP inhib = qHTS for Inhibitors of Tau Fibril Formation, Fluorescence Polarization. AID 1468, 2008. K18 P301L tau heparin fibrillization, Alexa594 FP, 6 h. Potency, µM (highest dose often 57.7 µM), for inactives: at the highest dose activity, negative = inhibition, most hits filed as inhibitors. 0.39% of 280,000 active; note: potency is the fitted concentration of half-maximal effect; nearly all actives have a fitted effect of over 55% in size
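FP of Alexa 594-tau after heparin (20 uM) induction. Substrate: human K18 P301L, 15 uM unlabeled, 0.24 uM labeled. Buffer 100 mM sodium acetate pH 7. 6 hr, 37 C.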
An asterisk follows results filed as active; u = inconclusive; x = no result shown; [ ] = remark or other dose. Unless noted, calls come from the whole dose curve; as a rule, active = well fitted curve in the direction sought with a large enough effect; inconclusive = small, poorly fitted or top-dose-only effect, or another doubt; inactive = no such curve, though single readings can be large; an effect the other way counts as inactive or inconclusive. Unless noted, % is set by controls: 0 for no effect and ±100 for the full control effect.

SMILES	Coupling enz	Tau fibril ThT	Tau fluor counter	Sfp inh	JMJD2E inh	Tau FP inhib
O=C(N/N=C/c1cc(Cl)cc(Cl)c1O)c1ccncc1	5	-13%	-11%	15%	u	11%
COc1ccc(CNC(=O)Nc2cn(CC(C)C)c(=O)c3ccccc23)cc1	x	2%	-10%	x	x	-1%
COc1cccc(C(=O)C(C#N)=C(SC)SC)c1	1	25µM*	-19%	4µM*	1%	u
O=C(c1cc(-c2ccco2)nn1-c1cccc(Cl)c1)N1CCCCC1	0	28µM*	-23%	8.9µM*	u	u
O=C(O)c1ccccc1-c1c2cc(I)c(=O)c(I)c-2oc2c(I)c(O)c(I)cc12	4	x	x	u	x	x
O=[N+]([O-])c1ccc(-c2ccc(/C=N/c3c(-c4ccco4)nc4ccccn34)o2)c(Cl)c1	-7	2µM*	-28%	-1%	u	-6%
O=C(CSc1nnc(SCc2ccccc2)s1)N/N=C/C=C/c1ccco1	-1	u	-21%	35µM*	u	u
COc1ccc(C)cc1-n1nnnc1SCC(=O)NC(=O)NCc1ccco1	2	-10%	-9%	16µM*	-6%	2%
CNC(=O)NC(=O)C(C)OC(=O)c1c2c(nc3ccccc13)/C(=C/c1cccs1)CC2 (stereo unspecified)	-9	u	u	32µM*	u	-3%
CC1SC(c2ccccc2Cl)NC1=O (stereo unspecified)	0	-3%	-3%	5%	-2%	3%
CCOc1cc(/C=C2\C(=O)N(Cc3ccco3)C(C)=C2C(=O)OC)ccc1O	-14	28µM*	u	20µM*	5%	u
Cc1[nH]nc(N)c1N=Nc1ccc(Br)cc1	1	11µM*	u	0%	11%	6%
Cc1ccc(CC2S/C(=C(/C#N)C(=O)NCc3ccco3)N(c3ccccc3)C2=O)cc1 (stereo unspecified)	3	-11%	-4%	-13%	-10%	-14%
Nn1cnc2c(c1=O)C1(CCCCC1)Cc1ccccc1-2	-1	-4%	-12%	8%	-4%	6%
O=S(=O)(Nc1ccc(-c2csc(-c3ccccc3)n2)cc1)c1ccccc1	0	1%	u	7%	u	u
CCCc1cc(OC)c2c(c1)OCO2	-1	4%	-10%	18%	-28%	-7%
c1nc(N2CCOCC2)c2cc(-c3ccoc3)ccc2n1	1	x	x	0%	x	x
CSc1nsc(/C=C/Nc2ccc(C(=O)O)cc2)c1C#N	-13	u	-25%	-23%	22µM*	-5%
COC(=O)/C=C/C(C)=C/C=C/C(C)=C/C=C/C=C(C)/C=C/C=C(C)/C=C/C(=O)O	-6	13µM*	-23%	u	u	u
N#CCCN1CCN(C(=S)c2ccc(-c3ccc(Cl)cc3)o2)CC1	-10	20µM*	-23%	20µM*	13µM*	5%
COCC1C2CC[C@H]3C(OCc4ccc(OC)cc4)OC[C@]4(C)[C@H]3C2=C(CN4C(=O)OC(C)(C)C)[C@H](C)C1COC (stereo partly specified)	-9	u	-12%	-4%	-14%	-12%
CC1CC1c1ccc(/C=C(\C#N)C(=O)Nc2cc(Cl)ccc2Cl)o1 (stereo unspecified)	-1	-8%	-11%	-5%	-6%	-11%
S=C(NCc1ccncc1)Nc1ccc(Cl)cc1Cl	1	1%	-3%	6%	-3%	-10%
O=C1C=CC2(OCCCO2)C(Br)=C1	4	-12%[11.5 µM]	-14%[11.6 µM]	13%	x	-3%[11.6 µM]
Cc1cc(C(=O)Nc2ccc(N3CCOCC3)cc2)c2ccccc2n1	0	u	-20%	9%	4%	4%
SMILES	Coupling enz	Tau fibril ThT	Tau fluor counter	Sfp inh	JMJD2E inh	Tau FP inhib
Cc1ccccc1NC(=S)Nn1cnnc1	x	x	x	22µM*	x	x
Cc1ccc2c(=O)c(C(=O)c3ccccc3)cn(CC(=O)Nc3ccc4c(c3)OCCO4)c2n1	x	3%	-11%	x	x	3%
CCOC(=O)CCc1c(C)c2cc3c(c(C)c2oc1=O)OCN(CCc1ccccc1OC)C3	x	u	-24%	x	x	-1%
CN(C)c1ccc(/C=C2/C=C(c3ccc4c(c3)CCCC4)OC2=O)cc1	1	3.2µM*	u	-3%	-2%	u
CCOC(=O)CN1C(=O)Nc2ccc(Br)cc2C1c1ccccc1 (stereo unspecified)	x	-14%	-14%	-11%	0%	0%
CCOc1ccc(-n2ccnc2SCC(=O)Nc2cccc3ccccc23)cc1	x	-8%	-12%	x	x	-6%
O=C(NCCc1ccccc1)c1ccc(=O)oc1	3	-3%	-4%	8%	-1%	-2%
COc1ccc(S(=O)(=O)N(CCO)c2ccccc2CN(C)CC=Cc2ccc(Cl)cc2)cc1	-4	-17%	-22%	-3%	x	-1%
CCNC(=S)/N=C(/Nc1ccccc1)Nc1nc(C)cc(C)n1	0	-18%	-28%	4.5µM*	-8%	6%
CCc1ccc(CNC(=O)C2CCCN(c3nnc(C)c4c(C)n(-c5ccccc5)nc34)C2)cc1 (stereo unspecified)	x	u	-21%	56µM*	x	-9%
CCCC1=NN2C(=N)/C(=C\c3cc(C)n(-c4cc(C)cc(C)c4)c3C)C(=O)N=C2S1	15	u	1%	20µM*	u	-2%
Cn1c(=S)c2[nH]c(SCCN3CCCC3)nc2n(C)c1=O	-24	-14%	-3%	40µM*	u	-4%
CNC(=O)N(O)C1N(/N=C/c2ccccc2O)C(=S)SC1(C)C (stereo unspecified)	-5	-11%	-12%	45µM*	-17%	-1%
Cc1ccc(SCC(CC(C)C)N2CCN(C)CCC2=O)cc1 (stereo unspecified)	3	x	x	9%	x	x
COc1ccc(C(=O)/C=C/c2cn(CN3CCN(C)CC3)c3ccccc23)cc1	-7	13µM*	18µM*[quencher]	-30%	u	0%
Cc1ccc(-n2c(=O)c3c(c4cc(C)ccc4n3C)n(CC(=O)NCCC3=CCCCC3)c2=O)cc1	x	6%	1%	x	x	-10%
CCN(CC)CCOc1ccc(-c2nc3cc(Cl)ccc3s2)cc1	x	x	x	-18%	x	x
Cc1ccc(N(CC(=O)Nc2ccc(Br)cc2)S(=O)(=O)c2cccs2)cc1	x	9%	-17%	x	x	-20%
COc1ccc(-n2c(=O)c(-c3ccc(F)cc3)nc3cncnc32)cc1	2	x	x	-5%	x	x
O=C(Nc1cccc(S(=O)(=O)N2CCOCC2)c1)c1cn(-c2ccccc2)nc1-c1ccc(F)cc1	-1	-4%	-30%	28%	8%	u
